# Source: PubChem BioAssay (National Center for Advancing Translational Sciences (NCATS))
# In the library only some 3.4% were active in any assay of this set; here they are far more common.
# AmpC inh no detg – qHTS Inhibitors of AmpC Beta-Lactamase (assay without detergent). Potency, µM (doses to about 57.1 µM), usual class: inhibitors. P00811. AmpC nitrocefin hydrolysis, absorbance 480 nm, 0.0001% Triton. AID 485341, 2010. 330,000 compounds, 0.52% hits; also: nearly all actives have a fitted effect of over 20% in size
# Target sequence (P00811 whole entry, looked up): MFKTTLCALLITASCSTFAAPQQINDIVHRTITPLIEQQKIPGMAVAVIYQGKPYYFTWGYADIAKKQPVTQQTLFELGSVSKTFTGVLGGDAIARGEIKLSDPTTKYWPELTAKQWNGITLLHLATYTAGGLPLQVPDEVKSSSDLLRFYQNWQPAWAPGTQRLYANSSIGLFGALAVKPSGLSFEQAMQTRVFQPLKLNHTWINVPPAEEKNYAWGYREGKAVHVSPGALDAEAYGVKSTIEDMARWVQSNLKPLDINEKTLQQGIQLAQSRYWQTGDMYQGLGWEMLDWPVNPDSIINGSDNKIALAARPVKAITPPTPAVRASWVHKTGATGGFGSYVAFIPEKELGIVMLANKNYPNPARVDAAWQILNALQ
#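 20 mM phosphate pH 7.0 + 0.01% (detergent screen) or 0.0001% Triton X-100; 5.3 nM AmpC reagent; cpd preinc 15 min RT; nitrocefin (800 uM stock) to start; A480 q20 s × 4 min; Activity was normalised to no-enzyme and no-compound control wells.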
# RE007 growth inh – qHTS Assay for Inhibitors of the HIV-1 protein Vpr; AID 651644, 2012; Potency, µM (doses to about 92.2 µM), hits mostly inhibitors; S. pombe RE007 Vpr strain, BacTiter-Glo ATP luminescence, 24 h; 360,000 compounds, 0.21% hits; active = well fitted falling curve with a large enough effect; inconclusive = small, poorly fitted or top-dose-only effect; inactive = no such curve, though single readings can be large or run the other way; also: nearly all actives have a fitted effect of over 50% in size
#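 Fission yeast strain RE007, carrying one chromosomally integrated HIV-1 vpr copy, was seeded at OD 0.01 in PMG+AL medium with 23 nL pinned compound. After 24 h at 30 °C and 99% humidity, viability was read by BacTiter-Glo luminescence.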
# AmpC detergent – qHTS Inhibitors of AmpC Beta-Lactamase (assay with detergent) | P00811 | AmpC hydrolysis of nitrocefin, absorbance 480 nm, 0.01% Triton | Potency, µM (top dose mostly 114 µM), most hits filed as inhibitors | 370,000 compounds, 0.041% hits | AID 485294, 2010; also: nearly all actives have a fitted effect of over 25% in size
#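 20 mM phosphate pH 7.0 + 0.01% (detergent screen) or 0.0001% Triton X-100; 5.3 nM AmpC reagent; cpd preinc 15 min RT; nitrocefin (800 uM stock) to start; A480 q20 s × 4 min; Activity was normalised to no-enzyme and no-compound control wells.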
# Giardia FBPA inh – qHTS Assay for Inhibitors of Fructose-1,6-bisphosphate Aldolase from Giardia Lamblia | A8B2U2 | purified Giardia FBPA | Potency, µM (series often up to 59.6 µM), usual class: inhibitors | 290,000 compounds, 0.71% hits; also: nearly all actives have a fitted effect of over 55% in size
# Target sequence (A8B2U2 whole entry, looked up): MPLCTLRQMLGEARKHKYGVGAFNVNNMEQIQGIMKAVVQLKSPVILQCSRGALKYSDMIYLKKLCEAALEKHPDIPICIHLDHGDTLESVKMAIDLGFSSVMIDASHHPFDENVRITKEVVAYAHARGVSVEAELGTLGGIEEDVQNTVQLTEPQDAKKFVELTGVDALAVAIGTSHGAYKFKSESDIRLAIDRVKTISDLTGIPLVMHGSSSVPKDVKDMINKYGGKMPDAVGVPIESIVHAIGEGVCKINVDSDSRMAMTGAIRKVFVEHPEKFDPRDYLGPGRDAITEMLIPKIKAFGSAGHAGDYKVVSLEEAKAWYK
#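 40 nM FBPA preincubated 10 min at RT with compound (up to 57.5 uM final), then substrate plus GAPDH/TPI/NAD/arsenate coupling and diaphorase/resazurin added. Fluorescence read after 20 min at RT, 525/598 nm.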
# Sm TGR block – qHTS Assay for the Inhibitors of Schistosoma Mansoni Peroxiredoxins | purified TGR, DTNB reduction, TNB absorbance 405 nm | 360,000 compounds, 3% hits | Schistosoma mansoni thioredoxin glutathione reductase (TGR), Q962Y6 | Potency, µM (doses to about 114 µM), actives largely listed as inhibitors; also: nearly all actives have a fitted effect of over 60% in size
#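 TGR 20 nM + NADPH 100 uM (dispensed conc.), cpd preinc 15 min RT; start with NADPH (500 uM addition) then DTNB (15 mM addition). Kinetic TNB absorbance, 405 nm filter. Four-parameter Hill fit across titration.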
# Numbers stand for hits; - = inactive; ? = inconclusive; . = no result shown; [ ] = remark or other dose. Unless noted, calls follow the shape of the dose curve; as a rule, active = well fitted curve in the direction sought with a large enough effect; inconclusive = small, poorly fitted or top-dose-only effect, or another doubt; inactive = no such curve, though single readings can be large; an effect the other way counts as inactive or inconclusive.
SMILES,AmpC inh no detg,RE007 growth inh,AmpC detergent,Giardia FBPA inh,Sm TGR block
CCCc1cc(NC(=O)CCl)n(-c2ccccc2)n1,-,-,-,-,10µM
CNC(=O)COC(=O)/C=C/c1ccco1,-,-,-,-,25µM
O=C(Nc1ccc(C(F)(F)F)cc1Cl)c1ccc(Cn2cc(Br)cn2)o1,.,-,-,-,45µM
CC(C)(C)c1csc(N/N=C/c2ccc(O)cc2)n1,10µM,-,-,-,-
O=C(NC(=S)Nc1ccc(CN2CCOCC2)cc1)c1ccc([N+](=O)[O-])cc1Cl,-,-,?,-,-
CCOC(=O)N/N=C(C)/C=C/c1ccco1,-,-,-,-,32µM
CC(C)CC(=O)Nc1ccc(C(=O)CN2CCN(c3ccc(O)cc3)CC2)cc1,-,-,-,-,5.6µM
COc1ccccc1NS(=O)(=O)c1cccc(NC(=O)Nc2ccccc2)c1,-,-,-,-,-
COc1ccc(Br)cc1C1CC(=O)N2CN(C)CSC2=C1C#N (stereo not given),-,-,?,?,?
COC1(C)CCC2OC2(C)CCC2C1CC2(C)C (stereo not given),.,.,.,-,.
COc1ccc(N2CCN(C(=O)CCS(=O)(=O)c3ccc(OC)cc3)CC2)cc1,-,-,-,-,-
Cc1cccc(OCCn2cccc2/C=C2/C(=O)NC(=O)N(Cc3ccco3)C2=O)c1,-,-,-,-,4µM
CC1CN(S(=O)(=O)c2cccc(C(=O)OCc3cc(=O)oc4cc(O)ccc34)c2)CC(C)O1 (stereo not given),-,-,-,-,-
CC1CCN(C(=O)c2[nH]cnc2C(=O)Nc2nccs2)CC1,-,-,-,.,28.2µM
COc1ccc(OC)c(S(=O)(=O)N/N=C(/C)c2c[nH]c3ccccc23)c1,-,-,-,-,?
NC(=O)c1nsc(C(=O)N(c2ccc(F)cc2)C(C(=O)NCC2CCCO2)c2c[nH]c3ccccc23)c1N (stereo not given),-,-,-,-,25µM
COc1ccc2ccccc2c1C1CC(=O)N2CN(C)CSC2=C1C#N (stereo not given),-,-,-,?,10µM
CC1(C)CCc2cc(-c3ccnc(=S)[nH]3)ccc2O1,-,-,-,-,-
CNC(C)Cc1ccccc1Sc1ccc(O)cc1 (stereo not given),-,-,?,-,-
O=C(Nc1cc(Sc2nc3ccccc3s2)cc([N+](=O)[O-])c1)c1ccccc1,12.6µM,-,-,-,-
CC(NC(=O)COC(=O)/C=C/c1ccco1)c1ccccc1 (stereo not given),-,-,-,-,28µM
CC(=O)Nc1ccc(OCC(O)Cn2c(CO)nc3ccccc32)cc1 (stereo not given),-,-,-,-,-
Cc1cc(NC(=S)Nc2ccccc2)ccc1Br,-,-,?,.,-
O=C(Nc1cc(Sc2nc3ccccc3s2)cc([N+](=O)[O-])c1)c1ccccc1F,?,-,-,-,-
O=C(O)CSc1nnc(COc2ccccc2)n1-c1ccccc1,-,-,-,-,-
SMILES,AmpC inh no detg,RE007 growth inh,AmpC detergent,Giardia FBPA inh,Sm TGR block
CC(/C=C/c1ccco1)=N/NC(=O)c1ccccc1Cl,-,-,-,-,22µM
COC(=O)C1=C(C)NC(=S)NC1c1ccc(-c2ccccc2C(=O)OC)o1 (stereo not given),-,-,-,-,?
COc1ccc(CNc2cc(NCCCO)c([N+](=O)[O-])c3nonc23)cc1,-,-,-,?,22µM
CC(=O)Nc1c(I)c(NC(C)=O)c(I)c(C(=O)O)c1I,-,-,?,-,-
Cc1oc(-c2ccccc2Cl)nc1CS(=O)(=O)CC(=O)NC1CCCC1,-,-,-,-,45µM
O=C(CSc1nc2c([nH]c3ccccc32)c(=O)n1-c1ccc(F)cc1)NCc1ccco1,22µM,-,-,-,-
O=C(CCl)Nc1cccc(S(=O)(=O)NC2=NCCC2)c1,-,-,-,-,6.3µM
COc1cccc(C(=O)N(Cc2ccco2)c2c(N)n(Cc3ccccc3)c(=O)[nH]c2=O)c1,-,-,-,.,44.7µM
Cn1nc(C(C)(C)C)cc1C(=O)Sc1cccc(Br)c1,-,-,-,-,12.6µM
CC(=O)c1cccc(NC(=O)c2ccc([N+](=O)[O-])o2)c1,.,-,.,.,.
CCN(CC)C(=O)C(C)N(C#N)c1nc(Cl)nc(N(C)C)n1 (stereo not given),-,-,-,-,-
O=[N+]([O-])c1ccc(-c2csc(N/N=C/c3cccnc3)n2)cc1,-,-,-,-,-
O=C(COC(=O)/C=C/c1ccco1)NCc1ccc(Cl)cc1Cl,-,-,.,.,.
CN(C)C(=O)NC(Nc1cccc([N+](=O)[O-])c1)C(Cl)(Cl)Cl (stereo not given),-,-,-,-,20µM
c1ccc(-c2cnc(CSc3ncnc4sccc34)o2)cc1,-,-,-,-,10µM
O=C(NC(=S)NNC(=O)[C@H]1C[C@@H]1c1ccccc1)c1ccc(F)cc1,-,-,-,-,?
O=C1CC(N2CCN(c3ccc(O)cc3)CC2)C(=O)N1Cc1cccs1 (stereo not given),-,-,?,-,50µM
CCSc1nnc(-c2cccnc2)n1Cc1ccco1,-,-,-,-,35µM
CCCNC(=O)CCNC(=O)[C@H](O)C(C)(C)CO,-,-,.,.,.
O=C(CSc1n[nH]c(-c2ccncc2)n1)c1ccccc1,0.4µM,-,-,-,-
O=C(Nc1ccc(-c2csc(Nc3ccccc3)n2)cc1)c1ccccc1,-,-,?,-,-
CCOc1cccc(=O)c2c(C)n(Cc3ccco3)c(C)c12,-,-[3.69 µM],-,?,39.8µM
CCCn1c(O)c2ccc(C(=O)N=NC(=O)c3cccnc3)cc2c1O,-,-,-,-,-
COc1cc(C(=O)NC(=S)Nc2ccc([N+](=O)[O-])cc2C)cc(OC)c1OC,-,.,-,?,-
CCc1nnc(NS(=O)(=O)c2ccc(NC(=O)c3ccc(S(=O)(=O)N(CC)CC)cc3)cc2)s1,-,-,-,-,-
SMILES,AmpC inh no detg,RE007 growth inh,AmpC detergent,Giardia FBPA inh,Sm TGR block
CCc1ccccc1N1CSC2=C(C#N)C(c3cc(OC)c(OC)cc3OC)CC(=O)N2C1 (stereo not given),-,-,-,4.46µM,6.31µM
COC(=O)C1=C(c2cccc(C#N)c2)C[C@@H]2CC[C@H]1N2C(=O)NCCO,-,-,-,.,-
CC1C=CC(C)C(C(=O)O)C1C(=O)O (stereo not given),-,-,-,-,-
CCOc1ccc(N2CC(NC(=O)c3ccco3)CC2=O)cc1 (stereo not given),.,.,-,.,-
CCOC(=O)C1CCN(C(=O)c2cc3cc(Cl)ccc3[nH]2)CC1,-,-,-,-,-
COc1ccc(NC(=O)CN2CCN(Cc3ccc4c(c3)OCO4)CC2)cc1OC,-,-,-,18µM,-
